Results published in ChEMBL document CHEMBL3988442, “University of Dundee, Small-Polar-MMV Screening Library” (2021).

Tests used:
[1] = molecular target: T1, Aspartate--tRNA(Asp/Asn) ligase (Mycobacterium tuberculosis (strain ATCC 25618 / H37Rv)) (UniProt P9WFW3); experiment: Assay for Asp RNA synthetase-1 from Mycobacterium tuberculosis; type: functional; set-up: scale not given: direction of the effect not stated beside the values; conditions: 30 µM; note: in the data most compounds retested in dose-response had high values
T1 sequence (whole entry): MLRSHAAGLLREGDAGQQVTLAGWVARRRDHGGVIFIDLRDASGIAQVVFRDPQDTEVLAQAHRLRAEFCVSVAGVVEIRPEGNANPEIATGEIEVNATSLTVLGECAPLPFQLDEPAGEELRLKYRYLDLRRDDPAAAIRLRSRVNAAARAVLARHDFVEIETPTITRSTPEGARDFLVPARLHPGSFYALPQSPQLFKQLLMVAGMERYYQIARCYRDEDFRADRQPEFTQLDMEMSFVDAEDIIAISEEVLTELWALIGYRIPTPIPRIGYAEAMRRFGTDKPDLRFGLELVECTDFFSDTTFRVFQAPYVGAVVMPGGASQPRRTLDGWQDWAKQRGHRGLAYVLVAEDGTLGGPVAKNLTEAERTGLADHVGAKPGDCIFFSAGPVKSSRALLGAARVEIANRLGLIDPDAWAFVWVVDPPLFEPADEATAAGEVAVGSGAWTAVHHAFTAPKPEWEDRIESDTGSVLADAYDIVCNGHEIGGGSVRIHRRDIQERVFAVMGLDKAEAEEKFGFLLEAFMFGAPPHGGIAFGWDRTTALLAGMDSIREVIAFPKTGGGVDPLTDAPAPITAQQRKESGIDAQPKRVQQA

[2] = molecular target: Shiga toxin 2 (Escherichia coli O157:H7) (UniProt P09385+P09386); experiment: E. coli 0.157:H7 Shiga Toxin SOP - stx2 screening assay; type: functional; set-up: scale not given: direction of the effect not stated beside the values; conditions: 30 µM

SMILES	Percent Effect [1] [%]	Percent Effect [2] [%]
CS(=O)(=O)N1CCCC12CCCN(S(=O)(=O)c1ccc(F)cc1)C2 (configuration not stated)	-6.05	7.82
Cn1ccc(CN2CCC(COC3CCCC3)CC2)cc1=O	-0.509	-19.3
CCS(=O)(=O)N1CCC(c2nc3ccc(-c4ccccc4)cn3n2)CC1	0.251	-35.2
CS(=O)(=O)N1CCCCCC1C1CCN(c2ncccc2C#N)CC1 (configuration not stated)	-0.456	27.9
Cc1ccsc1CN(Cc1ccccn1)CC(C)C	-2.01	-3.58
c1csc(CN2Cc3nccn3CC(Cn3cncn3)C2)n1 (configuration not stated)	-2.48	-4.98
Cc1cc(CN(C)C(=O)NCC(C)N2CCc3ccccc32)no1 (configuration not stated)	-1.27	-6.14
CC(C)(C)n1ncc2c1NC(=O)CC2c1ccsc1 (configuration not stated)	2.57	-10.8
Cc1cnc2n1CCN(C)C21CCN(C(=O)CC(C)C)CC1	-4.25	-6.62
CN(Cc1nnc(C2CC2)n1C)C1CCN(Cc2ccc(F)cc2)C1 (configuration not stated)	11.8	9.62
COc1ccccc1CNC(=O)Cn1ncc2c1c(C)nn2C	-0.668	-20.2
COCCN1CCC2(CCN(Cc3nccs3)CC2)C1=O	3.12	-8.73
COc1cccc(-n2nnc(C(=O)N3CCN(C)CC3C)c2C)c1 (configuration not stated)	-2.92	-48.2
O=C1CC2(CCN(CC3CC3)C2)CN1c1cccc(F)c1 (configuration not stated)	0.607	-32.8
O=C(c1ccccc1-c1ccccc1)N1CCOC2(CNCCOC2)C1 (configuration not stated)	1.51	-1.85
CCNC(=O)[C@@H]1C[C@H](NC(=O)c2ccccc2C#N)CN1CCCSC	-0.866	0.196
COc1ccc(CNC(=O)NC(C)Cn2cccn2)cc1O (configuration not stated)	-1.61	17.6
CN1CCCC1CNC(=O)CCCOc1ccc(F)cc1 (configuration not stated)	-1.43	1.57
Cc1cc(C)n(C2CN(CC(O)c3ccc(F)cc3)C2)n1 (configuration not stated)	2.19	6.15
CN(Cc1ccccc1F)C(=O)CS(=O)(=O)Cc1ccc(Cl)c(Cl)c1	2.16	37
Cc1n[nH]c(C)c1C1COCCN1C(=O)c1ccccc1 (configuration not stated)	2.68	-26
CC(=O)NC1CCCN(C(=O)NCc2ccc(-c3ccn[nH]3)cc2)C1 (configuration not stated)	-1.85	1.62
N#Cc1ccccc1C(=O)N1C[C@H](CO)C[C@H](CN2CCCC2)C1	-4.69	0.715
CN(Cc1ccc(F)cc1)CC1(O)CCN(C(=O)c2cccn2C)C1 (configuration not stated)	-4.54	-9.28
CCS(=O)(=O)NC[C@]12COC[C@H]1CN(Cc1cccc(OC)c1)C2	0.596	1.39
CC[C@@H]1N(Cc2ccsc2)CCC[C@]12CCC(=O)N2CCOC	-5.67	7.49

SMILES	Percent Effect [1] [%]	Percent Effect [2] [%]
Cc1ccc(NC2CCN(C(=O)c3n[nH]c4ccccc34)CC2)nn1	0.985	-18.6
O=C(C1CCOCC1)N1C[C@@H]2C[C@@H](c3nc(C4CC4)cs3)O[C@@H]2C1	2.07	17.3
O=C(CN1CCC(c2cccc(F)c2)C1)NCc1ccco1 (configuration not stated)	-0.144	-21.6
COCCN(C)Cc1ccc(OC)c(OC(F)F)c1	2.53	-37.4
Cc1cnn(CC2CCCCN2CC(=O)Nc2c(C)n[nH]c2C)c1 (configuration not stated)	-1.88	-12.9
O=C(c1ccno1)N1CC[C@@H]2O[C@@H](COCCN3CCCC3)CC[C@@H]21	-0.779	-4.5
COc1ncccc1NC(=O)C1CCN(S(C)(=O)=O)CC1	-1.61	-91.6
CCOc1ccc(Cl)c(C(=O)N(C)C)n1	-0.544	-62.5
Cn1c(Cn2cccn2)nnc1C1CCN(Cc2cccnc2N)CC1	-5.74	-18.3
COc1cccc2c1OCC(C(=O)N1CCN(S(C)(=O)=O)CC1)C2 (configuration not stated)	-3.14	14.3
O=C(c1cccc2c1OCO2)N1CCCC1Cn1cccn1 (configuration not stated)	3.69	29.5
CCC1=N[C@@]2(CC[C@@H]3CN(C(=O)NCc4ccccc4)C[C@@H]32)C(=O)N1C	2.18	3.06
Cc1nc(C)n(CC2CCCCN2CCC(=O)Nc2cc(C)on2)n1 (configuration not stated)	-3.42	5.91
O=C(c1ccn[nH]1)N1CCCC(n2cncn2)C1 (configuration not stated)	-5.6	-25
O=C(CCc1ccc(Cl)s1)N1CCCC(n2cncn2)C1 (configuration not stated)	2.08	5.05
CC(C)N(CC(N)=O)Cc1csc(Cc2ccccc2)n1	0.228	12
O=C1CC2(CCN(CCO)CC2)CN1Cc1cc(F)cc(F)c1	-2.67	11.4
COc1ccccc1CC(=O)N1CC[C@@]2(CCCO2)[C@@H](OC)C1	4.54	52.7
NC(=O)c1cnn2c1NCC(CNCCc1ccco1)C2 (configuration not stated)	0.367	26.6
CCC(NC(=O)CC(F)(F)F)c1ccccc1OCC(=O)N1CCCC1 (configuration not stated)	0.767	-16.8
COCC1CN(C(=O)COc2ccccc2)Cc2cn(C)nc21 (configuration not stated)	1.18	0.0839
Cc1cc(C2CCCN(C(=O)c3c(C)noc3C)C2)n[nH]1 (configuration not stated)	-1.62	8.79
CC(O)CN1CCN(C(=O)c2cccn2Cc2ccncc2)CC1 (configuration not stated)	-3.51	13.7
CC(OCC1CC1)C(=O)N1CCCN(Cc2cnn(C)c2)CC1 (configuration not stated)	1.41	-83.1
Cc1nc(COCc2cnc3n2CCN(C2CCC2)C3C)cs1 (configuration not stated)	-4.78	-5.21
O=C(O)C1(Cc2cc(-c3cccc(F)c3)no2)CCOCC1	-1.59	9.34

SMILES	Percent Effect [1] [%]	Percent Effect [2] [%]
COCc1ccc(CN2CCC(O)(Cn3ccc4ncccc43)CC2)o1	0.485	-34.6
Cc1nn(C)c2c(NCCCn3cccn3)ncnc12	-6.88	-37.5
Cc1cc(CN(Cc2cccs2)CC2CCCO2)no1 (configuration not stated)	1.32	12.5
Cc1nc(C2CCCN2C(=O)c2cc3c(s2)CCCC3)no1 (configuration not stated)	-1.23	23.4
Cn1cccc1C(=O)Nc1cc(F)ccc1OCC1CCCO1 (configuration not stated)	-6.53	22
Cn1cc(CN2CC[C@@H]3O[C@H](C(=O)N4CCOCC4)C[C@@H]32)cn1	0.521	-23.7
O=C(Cn1cc(C(=O)O)ccc1=O)NCc1ccc(F)c(Cl)c1	3.08	-51.8
CN(C)CC1CN(CCOc2cccc(C#N)c2)CCO1 (configuration not stated)	-0.815	15.6
Cc1cc(N2CCN(CCO)CC2)nc(-c2ccncc2)n1	1.26	-27.4
COCC(=O)NCCn1ccc2c(OC)cccc21	-1.31	-26.2
CCOc1ccccc1CSc1nnc(CC2CCS(=O)(=O)C2)n1C (configuration not stated)	4.33	4.92
O=C(c1ccc(O)c(Cl)c1)N1CCC(c2n[nH]c(C3CC3)n2)CC1	-0.597	0.843
c1ccc(-c2nc(CN3CCOC(Cn4cccn4)C3)no2)cc1 (configuration not stated)	-1.51	4.08
Cc1nc(C2CCCCN2C(=O)c2ccccc2)ncc1C(=O)N(C)C (configuration not stated)	-6.63	-5.42
Cc1noc([C@@H]2C[C@H]3OCC[C@H]3N(S(=O)(=O)c3cccnc3)C2)n1	-1.34	-21.9
CS(=O)(=O)NCCCN1CCCCC1c1cc2ccccc2[nH]1 (configuration not stated)	-1.17	-11.8
CNc1cc(N2CCCC2CNCc2ccc(Cl)o2)ncn1 (configuration not stated)	-2.44	26.8
CC(C)N1CCC(Cc2cnc(-c3cccc(C(=O)O)c3)cn2)C1 (configuration not stated)	-5.2	16
CC(C)c1nnc2n1CCN(C(=O)c1ccnc(N(C)C)c1)C2	-5.48	-7.07
CC(CNCc1ccc(Cl)c(Cl)c1)Oc1ccccn1 (configuration not stated)	-0.523	-59.8
Cc1nc(CN2CCCN(CCOc3cccc(C#N)c3)CC2)no1	5.09	19.3
Cc1nnc2n1CCN(C(=O)COCCOc1ccccc1)C2	-0.422	-37.2
CCn1nc(C)c2nc(C(C)C)nc(NCCCO)c21	3.48	-3.03
CCc1ncc2c(n1)CN(C(=O)COC)C2	2.9	-5.79
Cc1cnn(CC2CN(CC(=O)Nc3sccc3C#N)CCO2)c1 (configuration not stated)	-2.83	27.5
O=C1N(CCCc2ccccc2)CCCC1(O)CNCc1ccccc1 (configuration not stated)	4.53	-10.3

SMILES	Percent Effect [1] [%]	Percent Effect [2] [%]
CCc1nnc2n1CCN(Cc1nc(-c3ccoc3)no1)C2	-5.61	-17.8
Cc1ccc(=O)n(CC2(O)CCN(Cc3ccsc3)CC2)n1	-3.38	12.7
CCc1ccc(NC(=O)N2C[C@H]3C[C@H](C(=O)NC)[C@@H](C2)O3)cc1	3.34	-5.17
CS(=O)(=O)N1CCN(C(=O)Cn2ccc3c(Cl)cccc32)CC1	-0.673	-16.5
O=C(Cc1ccccn1)N1CCN(CC2CC2)c2ncccc2C1	5.6	-12.7
O=c1cc2c(nn1CN1CCN(c3ccccc3)CC1)CCC2	6.3	-14
COc1c(CNCc2ccc(C(=O)N(C)C)cc2)c(C)nn1C	2.9	-13.9
CN(C)Cc1cc(=O)n2c(n1)CN(C(=O)Cc1ccsc1)CCC2	-1.04	-17
CCc1nccn1C1CCCN(C(=O)c2csc(NC(C)=O)n2)C1 (configuration not stated)	-1.64	-11.1
CC(C)(C)SCCCC(=O)N1CCC(Nc2cccnn2)CC1	-1.23	-5.49
Cc1ccccc1N1CCCN(C(=O)CCCS(N)(=O)=O)CC1	6.58	-25.7
O=C(O)c1cc(S(=O)(=O)N2CCOc3ccccc32)ccc1F	-4.32	-3.29
CCc1nc(C2CCCN(C(=O)c3cccc4c3ccn4C)C2)no1 (configuration not stated)	-0.845	4.78
CCOc1nnc(CN2CCC(N(C)Cc3noc(C)n3)C2)s1 (configuration not stated)	5.37	24.4
Cc1ccc(NC2CCN(C(=O)COc3cccnc3)CC2)nn1	-4.47	-129
O=C1[C@H]2CN(Cc3nccs3)C[C@H]2CN1c1ccsc1	5	1.38
CC(NC(=O)N(C)CCCOc1ccc(F)cc1)c1nncn1C (configuration not stated)	-2.37	-11.9
CNC(=O)[C@H]1C[C@@H]2CN(C(=O)c3ccco3)C[C@@H]2N1S(C)(=O)=O	-2.01	-24.9
COCCc1noc(CNC2CCc3nc(C(C)C)nn3C2)n1 (configuration not stated)	3.49	9.38
Cc1nc(C)n(CC2CCCN2CC(=O)Nc2cc(C(C)C)no2)n1 (configuration not stated)	3.17	27.8
COc1ccc(C(=O)N2CC[C@H](CO)[C@H](O)C2)c(C)c1	-1.53	9.86
CC(=O)N1CCN(Cc2nnc(C(C)(C)C)o2)CC1	3.25	-4.69
Cc1ncnc(NCc2cc3n(n2)CCCN(S(C)(=O)=O)C3)c1C	0.518	12.4
